# Reference: the supplement of paper PMC11732987, “Enantioselective OTUD7B fragment discovery through chemoproteomics screening and high-throughput optimisation” (Communications Chemistry, 2025)
# Values without a mark were called inactive.
# Assays:
# Assay in all cases: log2 ratio of Biotin-Ahx-Ub-VS probe labelling (fragment/DMSO); higher = less target engagement (more negative = stronger competition), active = hit call of the paper (q ≤ 0.05, log2 ratio ≤ -1)
# Conditions in all cases: compound concentration: 200 uM; treatment time: 3 h
# OTUD6B = biological target: T1, OTUD6B (UniProt Q8N6M0)
# T1 sequence (whole entry): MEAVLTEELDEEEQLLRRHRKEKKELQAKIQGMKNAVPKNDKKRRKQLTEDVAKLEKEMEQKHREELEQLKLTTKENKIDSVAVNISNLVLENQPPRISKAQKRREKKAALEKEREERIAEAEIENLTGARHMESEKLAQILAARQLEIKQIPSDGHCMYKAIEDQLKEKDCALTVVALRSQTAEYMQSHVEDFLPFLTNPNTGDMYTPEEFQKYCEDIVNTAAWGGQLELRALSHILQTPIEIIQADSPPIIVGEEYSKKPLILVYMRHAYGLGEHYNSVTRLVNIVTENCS
# How it was run: (§1)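 Average log2 ratios of fragment over vehicle were obtained by unpaired t-test from global-median-normalised Spectronaut label-free quantities. Proteins with ≥2 unique peptides were included. HEK293T lysate (495 µg per sample) was treated in triplicate with fragment at 200 µM or vehicle for 3 h, then with Biotin-Ahx-Ub-VS at 0.5 µM final for 1 h, and labelled DUBs were NeutrAvidin-enriched and run by diaPASEF LC-MS/MS.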
# OTUD7B = biological target: T2, OTUD7B (UniProt Q6GQQ9)
# T2 sequence (whole entry): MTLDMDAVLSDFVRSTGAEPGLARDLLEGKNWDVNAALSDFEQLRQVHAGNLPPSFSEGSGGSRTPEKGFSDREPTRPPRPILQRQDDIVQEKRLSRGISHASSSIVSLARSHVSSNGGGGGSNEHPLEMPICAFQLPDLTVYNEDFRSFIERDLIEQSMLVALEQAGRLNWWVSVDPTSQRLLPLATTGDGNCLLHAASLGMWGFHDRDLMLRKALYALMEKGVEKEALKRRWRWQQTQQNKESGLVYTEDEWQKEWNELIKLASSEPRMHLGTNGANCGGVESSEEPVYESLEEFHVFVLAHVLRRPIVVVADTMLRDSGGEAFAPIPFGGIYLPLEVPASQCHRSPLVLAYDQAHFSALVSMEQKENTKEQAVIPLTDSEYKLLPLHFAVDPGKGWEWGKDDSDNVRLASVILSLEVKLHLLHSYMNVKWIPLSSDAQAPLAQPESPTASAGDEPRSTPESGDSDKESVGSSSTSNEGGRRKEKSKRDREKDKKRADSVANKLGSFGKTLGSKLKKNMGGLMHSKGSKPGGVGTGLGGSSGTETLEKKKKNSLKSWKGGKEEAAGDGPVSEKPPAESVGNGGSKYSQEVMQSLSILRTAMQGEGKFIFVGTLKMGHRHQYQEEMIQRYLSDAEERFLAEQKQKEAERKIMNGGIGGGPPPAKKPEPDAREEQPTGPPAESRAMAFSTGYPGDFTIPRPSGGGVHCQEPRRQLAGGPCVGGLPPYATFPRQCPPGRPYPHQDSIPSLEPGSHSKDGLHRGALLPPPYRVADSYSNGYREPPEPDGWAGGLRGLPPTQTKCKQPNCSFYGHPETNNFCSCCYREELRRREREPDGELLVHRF
# How it was run: as §1
# PRPF8 = PRPF8 (UniProt Q6P2Q9)
# How it was run: as §1
# PSMD7 = biological target: T3, PSMD7 (UniProt P51665)
# T3 sequence (whole entry): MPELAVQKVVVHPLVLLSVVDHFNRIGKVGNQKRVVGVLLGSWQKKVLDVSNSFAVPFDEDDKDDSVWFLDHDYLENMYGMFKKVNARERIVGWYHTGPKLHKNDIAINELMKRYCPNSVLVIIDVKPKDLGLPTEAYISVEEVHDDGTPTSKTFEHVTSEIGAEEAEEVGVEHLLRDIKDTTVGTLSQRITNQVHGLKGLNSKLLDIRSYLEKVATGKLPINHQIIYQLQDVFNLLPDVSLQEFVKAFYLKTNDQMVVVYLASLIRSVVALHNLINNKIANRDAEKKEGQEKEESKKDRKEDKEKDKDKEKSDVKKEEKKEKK
# How it was run: as §1
# UCHL1 = UCHL1 (UniProt P09936)
# How it was run: as §1
# UCHL3 = biological target: T4, UCHL3 (UniProt P15374)
# T4 sequence (whole entry): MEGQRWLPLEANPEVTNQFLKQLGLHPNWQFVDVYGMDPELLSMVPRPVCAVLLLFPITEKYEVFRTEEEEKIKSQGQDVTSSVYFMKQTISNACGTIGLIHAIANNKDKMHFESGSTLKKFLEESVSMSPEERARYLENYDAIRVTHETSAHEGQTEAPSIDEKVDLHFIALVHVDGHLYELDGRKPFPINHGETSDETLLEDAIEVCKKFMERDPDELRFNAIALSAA
# How it was run: as §1
# UCHL5 = biological target: T5, UCHL5 (UniProt Q9Y5K5)
# T5 sequence (whole entry): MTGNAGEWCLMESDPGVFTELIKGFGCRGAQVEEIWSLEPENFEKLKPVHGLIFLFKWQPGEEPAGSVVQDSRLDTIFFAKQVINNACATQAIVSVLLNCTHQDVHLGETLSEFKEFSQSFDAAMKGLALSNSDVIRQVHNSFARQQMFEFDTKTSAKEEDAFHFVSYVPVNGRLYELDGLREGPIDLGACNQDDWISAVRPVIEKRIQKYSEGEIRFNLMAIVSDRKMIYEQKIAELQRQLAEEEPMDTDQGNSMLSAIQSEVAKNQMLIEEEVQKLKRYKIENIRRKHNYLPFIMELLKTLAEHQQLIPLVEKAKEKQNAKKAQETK
# How it was run: as §1
# USP10 = USP10 (UniProt Q14694)
# How it was run: as §1
# USP15 = biological target: T6, USP15 (UniProt Q9Y4E8)
# T6 sequence (whole entry): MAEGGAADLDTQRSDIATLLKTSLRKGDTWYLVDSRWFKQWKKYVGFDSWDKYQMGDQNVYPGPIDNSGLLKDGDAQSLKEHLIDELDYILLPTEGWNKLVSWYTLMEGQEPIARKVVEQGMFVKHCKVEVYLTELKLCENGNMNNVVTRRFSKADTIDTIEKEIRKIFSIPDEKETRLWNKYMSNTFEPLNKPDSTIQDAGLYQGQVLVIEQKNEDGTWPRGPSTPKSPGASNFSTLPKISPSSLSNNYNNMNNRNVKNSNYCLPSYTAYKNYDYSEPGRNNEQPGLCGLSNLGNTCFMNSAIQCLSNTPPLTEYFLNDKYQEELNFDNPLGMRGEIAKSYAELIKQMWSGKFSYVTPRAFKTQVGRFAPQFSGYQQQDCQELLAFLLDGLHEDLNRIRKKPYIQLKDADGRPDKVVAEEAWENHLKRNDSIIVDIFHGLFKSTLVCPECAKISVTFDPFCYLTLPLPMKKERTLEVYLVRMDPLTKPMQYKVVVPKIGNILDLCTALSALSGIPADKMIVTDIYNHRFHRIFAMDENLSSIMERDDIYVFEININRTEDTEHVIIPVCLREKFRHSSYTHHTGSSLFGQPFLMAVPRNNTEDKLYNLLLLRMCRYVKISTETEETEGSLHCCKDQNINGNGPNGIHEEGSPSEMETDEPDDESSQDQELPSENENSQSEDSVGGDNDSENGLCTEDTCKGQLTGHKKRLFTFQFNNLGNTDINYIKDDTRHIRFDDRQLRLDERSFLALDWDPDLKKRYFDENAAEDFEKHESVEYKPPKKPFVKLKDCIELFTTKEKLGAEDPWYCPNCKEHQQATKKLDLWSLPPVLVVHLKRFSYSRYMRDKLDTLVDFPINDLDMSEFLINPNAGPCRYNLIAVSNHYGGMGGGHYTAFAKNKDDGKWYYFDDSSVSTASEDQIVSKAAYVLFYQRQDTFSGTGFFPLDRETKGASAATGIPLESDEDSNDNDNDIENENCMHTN
# How it was run: as §1
# USP16 = USP16 (UniProt Q9Y5T5)
# How it was run: as §1
# Chain of USP16 (Q9Y5T5 whole entry, looked up): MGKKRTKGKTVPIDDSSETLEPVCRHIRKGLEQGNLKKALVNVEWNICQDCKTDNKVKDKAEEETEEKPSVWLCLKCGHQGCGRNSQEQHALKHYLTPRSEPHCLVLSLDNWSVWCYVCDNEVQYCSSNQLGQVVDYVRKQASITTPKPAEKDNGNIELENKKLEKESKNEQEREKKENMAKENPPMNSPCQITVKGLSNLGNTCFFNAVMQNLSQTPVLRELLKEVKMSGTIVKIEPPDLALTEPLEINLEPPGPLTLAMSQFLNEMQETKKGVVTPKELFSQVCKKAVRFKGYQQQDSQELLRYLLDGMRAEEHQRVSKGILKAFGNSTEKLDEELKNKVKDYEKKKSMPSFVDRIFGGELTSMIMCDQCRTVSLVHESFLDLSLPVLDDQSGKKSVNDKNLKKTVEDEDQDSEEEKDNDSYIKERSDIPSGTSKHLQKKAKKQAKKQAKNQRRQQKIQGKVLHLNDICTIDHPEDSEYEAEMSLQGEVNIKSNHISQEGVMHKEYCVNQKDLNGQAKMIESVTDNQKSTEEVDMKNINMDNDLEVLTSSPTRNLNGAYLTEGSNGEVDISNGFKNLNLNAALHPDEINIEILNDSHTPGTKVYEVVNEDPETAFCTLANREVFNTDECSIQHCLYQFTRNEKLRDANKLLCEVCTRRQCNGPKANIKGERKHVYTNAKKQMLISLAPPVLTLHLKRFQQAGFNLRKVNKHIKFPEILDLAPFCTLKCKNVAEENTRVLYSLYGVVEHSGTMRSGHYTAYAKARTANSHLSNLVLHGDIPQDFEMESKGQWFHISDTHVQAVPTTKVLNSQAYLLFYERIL
# Chain of USP10 (Q14694 whole entry): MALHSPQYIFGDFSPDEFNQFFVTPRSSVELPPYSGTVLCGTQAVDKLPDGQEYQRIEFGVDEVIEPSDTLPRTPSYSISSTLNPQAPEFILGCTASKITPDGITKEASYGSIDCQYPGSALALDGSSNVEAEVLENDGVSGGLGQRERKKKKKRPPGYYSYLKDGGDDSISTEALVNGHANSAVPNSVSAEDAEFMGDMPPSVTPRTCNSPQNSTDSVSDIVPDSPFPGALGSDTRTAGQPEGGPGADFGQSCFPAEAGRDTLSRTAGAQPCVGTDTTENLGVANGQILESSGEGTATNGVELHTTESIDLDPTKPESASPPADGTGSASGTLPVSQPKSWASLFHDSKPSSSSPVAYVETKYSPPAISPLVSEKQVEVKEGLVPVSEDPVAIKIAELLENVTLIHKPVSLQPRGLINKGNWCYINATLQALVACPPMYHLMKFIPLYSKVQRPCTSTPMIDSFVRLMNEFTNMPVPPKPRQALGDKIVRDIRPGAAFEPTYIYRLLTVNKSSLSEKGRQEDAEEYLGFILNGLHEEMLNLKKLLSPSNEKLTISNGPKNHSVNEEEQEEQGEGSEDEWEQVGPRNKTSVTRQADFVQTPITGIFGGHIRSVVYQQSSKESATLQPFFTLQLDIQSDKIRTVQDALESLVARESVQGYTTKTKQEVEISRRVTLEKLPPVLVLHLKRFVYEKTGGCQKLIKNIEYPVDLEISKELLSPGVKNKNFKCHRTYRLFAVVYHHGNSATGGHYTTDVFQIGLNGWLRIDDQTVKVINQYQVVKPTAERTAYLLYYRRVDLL
# Chain of UCHL1 (P09936 whole entry, looked up): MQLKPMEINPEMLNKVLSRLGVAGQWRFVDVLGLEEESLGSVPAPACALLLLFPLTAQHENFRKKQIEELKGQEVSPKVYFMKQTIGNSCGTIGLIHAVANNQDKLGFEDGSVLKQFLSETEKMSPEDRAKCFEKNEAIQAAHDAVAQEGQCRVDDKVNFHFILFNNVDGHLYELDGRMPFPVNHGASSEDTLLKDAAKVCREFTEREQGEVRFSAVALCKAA
structure (smiles),measurement,setting,value
Cl.O=C(CCl)NCc1cc2c(nc1O)CCCC2,log2 ratio of Biotin-Ahx-Ub-VS probe labelling,OTUD6B,-0.123
same,log2 ratio of Biotin-Ahx-Ub-VS probe labelling,OTUD7B,-0.66
same,log2 ratio of Biotin-Ahx-Ub-VS probe labelling,PRPF8,-0.141
same,log2 ratio of Biotin-Ahx-Ub-VS probe labelling,PSMD7,-0.244
same,log2 ratio of Biotin-Ahx-Ub-VS probe labelling,UCHL1,-1.64 (active)
same,log2 ratio of Biotin-Ahx-Ub-VS probe labelling,UCHL3,0.175
same,log2 ratio of Biotin-Ahx-Ub-VS probe labelling,UCHL5,-0.407
same,log2 ratio of Biotin-Ahx-Ub-VS probe labelling,USP10,-0.083
same,log2 ratio of Biotin-Ahx-Ub-VS probe labelling,USP15,-0.148
same,log2 ratio of Biotin-Ahx-Ub-VS probe labelling,USP16,-0.389
